Data reported in PubChem BioAssay (NCI).
The panel holds about 83,000 compounds, 20% with a hit somewhere; the sample as a whole holds those more often.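 Growth was measured after 48 h exposure to one concentration of compound in 96-well plates. Values under 10 count as active.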 Calls of active or inactive are those of the source.

How the values were obtained:
Assay in all cases: NCI-60 one-dose screen, 48 h (100 = growth as untreated, 0 = no growth, -100 = all killed)
Details in all cases: 10 µM unless noted
NCI-H23 lung = tested on: NCI-H23 lung
NCI-H226 lung = tested on: NCI-H226 lung
NCI-H322M lung = tested on: NCI-H322M lung
HOP-62 NSCLC = tested on: HOP-62 NSCLC
NCI-H460 lung = tested on: NCI-H460 lung
HOP-92 NSCLC = tested on: HOP-92 NSCLC
NCI-H522 lung = tested on: NCI-H522 lung
A549/ATCC NSCLC = tested on: A549/ATCC NSCLC
COLO 205 colon = tested on: COLO 205 colon
DU-145 prostate = tested on: DU-145 prostate
K-562 leukemia = tested on: K-562 leukemia
MALME-3M melanoma = tested on: MALME-3M melanoma
MDA-MB-231 breast = tested on: MDA-MB-231 breast
RXF 393 renal = tested on: RXF 393 renal
SF-268 CNS = tested on: SF-268 CNS
SF-295 CNS = tested on: SF-295 CNS
SF-539 CNS = tested on: SF-539 CNS
UACC-257 melanoma = tested on: UACC-257 melanoma
M14 melanoma = tested on: M14 melanoma
786-0 renal = tested on: 786-0 renal

Measured: growth

COc1ccc(C(=O)c2cc(OC)c(OC)c(OC)c2)cc1O
active: NCI-H460 lung 2.85% | DU-145 prostate 9.94% | K-562 leukemia 8.98% | RXF 393 renal 0.69% | SF-295 CNS -8.79% | SF-539 CNS -22.1% | M14 melanoma -3.92%
inactive: NCI-H23 lung 27.7% | NCI-H226 lung 84.6% | NCI-H322M lung 43.7% | HOP-62 NSCLC 22.7% | HOP-92 NSCLC 51.5% | NCI-H522 lung 12.4% | A549/ATCC NSCLC 17.8% | COLO 205 colon 41.9% | MALME-3M melanoma 35.2% | MDA-MB-231 breast 24.8% | SF-268 CNS 29.3% | UACC-257 melanoma 69.3%

Cc1cc2c(c(C)c1Cl)C(=O)/C(=C/c1ccc(O)c(O)c1)O2
inactive: NCI-H23 lung 94.6% | NCI-H226 lung 92.9% | NCI-H322M lung 104% | HOP-62 NSCLC 90.5% | NCI-H460 lung 99.9% | HOP-92 NSCLC 90.2% | NCI-H522 lung 87.3% | A549/ATCC NSCLC 97.8% | 786-0 renal 107% | COLO 205 colon 114% | DU-145 prostate 109% | MALME-3M melanoma 111% | MDA-MB-231 breast 91.3% | RXF 393 renal 113% | SF-268 CNS 108% | SF-295 CNS 103% | SF-539 CNS 100% | UACC-257 melanoma 97.7% | M14 melanoma 95.2%

NNC(=O)c1ccc(-n2nc(-c3ccccc3)c3ccccc32)cc1
inactive: NCI-H23 lung 87.8% | NCI-H226 lung 82.3% | NCI-H322M lung 74.5% | HOP-62 NSCLC 65.2% | NCI-H460 lung 97.2% | HOP-92 NSCLC 87.2% | NCI-H522 lung 79.8% | A549/ATCC NSCLC 95.3% | COLO 205 colon 79.8% | DU-145 prostate 79.7% | K-562 leukemia 84.1% | MALME-3M melanoma 90.2% | MDA-MB-231 breast 63.9% | RXF 393 renal 61.7% | SF-268 CNS 64% | SF-295 CNS 75.2% | SF-539 CNS 82.8% | UACC-257 melanoma 99.5% | M14 melanoma 77%

CCOC(=O)c1nc2c3ccccc3ccn2c1C(=O)OCC
inactive: NCI-H23 lung 96.9% | NCI-H226 lung 97.2% | NCI-H322M lung 95.1% | HOP-62 NSCLC 102% | NCI-H460 lung 118% | HOP-92 NSCLC 103% | NCI-H522 lung 88.3% | A549/ATCC NSCLC 103% | COLO 205 colon 109% | DU-145 prostate 92.1% | K-562 leukemia 99.1% | MALME-3M melanoma 103% | MDA-MB-231 breast 98.2% | RXF 393 renal 103% | SF-268 CNS 89% | SF-295 CNS 104% | SF-539 CNS 99.9% | UACC-257 melanoma 126% | M14 melanoma 121%

CCOC(=O)c1cc(C(=O)c2ccc(Br)cc2)n2ccc(/C=C/c3cc[n+](CC(=O)c4ccc(OC)cc4)cc3)cc12
active: K-562 leukemia 3.23%
inactive: NCI-H23 lung 92.5% | NCI-H226 lung 101% | NCI-H322M lung 96.2% | HOP-62 NSCLC 100% | NCI-H460 lung 96.4% | HOP-92 NSCLC 96.4% | NCI-H522 lung 91.8% | A549/ATCC NSCLC 73.3% | COLO 205 colon 91.7% | DU-145 prostate 87% | MALME-3M melanoma 97.9% | MDA-MB-231 breast 71.6% | RXF 393 renal 94.4% | SF-268 CNS 110% | SF-295 CNS 103% | SF-539 CNS 102% | UACC-257 melanoma 100% | M14 melanoma 95.9%

CCOC(=O)c1cc(C(=O)c2cc(OC)cc(OC)c2)n2ccc3ccccc3c12
inactive: NCI-H23 lung 81.5% | NCI-H226 lung 91.8% | NCI-H322M lung 91.1% | HOP-62 NSCLC 70.7% | NCI-H460 lung 101% | HOP-92 NSCLC 111% | NCI-H522 lung 83.3% | A549/ATCC NSCLC 77.9% | COLO 205 colon 115% | DU-145 prostate 100% | K-562 leukemia 98.7% | MALME-3M melanoma 99.1% | MDA-MB-231 breast 80.1% | RXF 393 renal 61.5% | SF-268 CNS 78.1% | SF-295 CNS 94.9% | SF-539 CNS 74.1% | UACC-257 melanoma 93.4% | M14 melanoma 105%

CCOC(=O)c1cc(C(=O)c2ccc(OC)cc2)n2ccc(/C=C/c3cc[n+](CC(=O)c4ccc(OC)cc4)cc3)cc12
active: K-562 leukemia -15.2%
inactive: NCI-H23 lung 83.6% | NCI-H226 lung 90.7% | NCI-H322M lung 86.3% | HOP-62 NSCLC 81.1% | NCI-H460 lung 75.1% | HOP-92 NSCLC 50.1% | NCI-H522 lung 57.1% | A549/ATCC NSCLC 52.2% | COLO 205 colon 65.3% | DU-145 prostate 75% | MALME-3M melanoma 92.1% | MDA-MB-231 breast 72.1% | RXF 393 renal 99.9% | SF-268 CNS 94.5% | SF-295 CNS 104% | SF-539 CNS 92.9% | UACC-257 melanoma 111% | M14 melanoma 75.4%

N#C/C(=C\c1ccc(C(F)(F)F)cc1)c1cc2ccccc2[nH]1
inactive: NCI-H23 lung 98.1% | NCI-H226 lung 101% | NCI-H322M lung 100% | HOP-62 NSCLC 99.8% | NCI-H460 lung 97.7% | HOP-92 NSCLC 119% | NCI-H522 lung 84.5% | A549/ATCC NSCLC 100% | COLO 205 colon 113% | DU-145 prostate 105% | K-562 leukemia 90.3% | MALME-3M melanoma 103% | MDA-MB-231 breast 92.7% | RXF 393 renal 113% | SF-268 CNS 99.4% | SF-295 CNS 99.8% | SF-539 CNS 107% | UACC-257 melanoma 104% | M14 melanoma 108%
